In PubChem BioAssay (EPA / NIEHS) one finds outcome and AC50 data, which are given here for 31 molecules.

Structures are written as SMILES. Active and inactive are the calls of the source. Rule for the calls: active = hit-call score of the fitted dose curve at least 0.9, where 1 is the maximum; inactive = score below 0.9.

The assay in a line: CCTE_Shafer_MEA_acute_per_network_burst_spike_number_std: CCTE's Neural Acute Assay for Standard Deviation of Number of Spikes in a Network Burst, Shafer Lab (AID 2284020).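 Note: fitted for decrease in spike-number SD versus DMSO so actives lower it.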 The protocol:
CCTE_Shafer_MEA_acute assay is conducted using Axion Biosystems 48 well microelectrode array (MEA) plates and Maestro recording system. Each well of the MEA plate contains a grid of 16 microelectrodes embedded in the culture surface. Electrically active cells, such as neurons, can be cultured over the electrodes, and electrical activity in these cells can be recorded extracellularly. The spontaneous firing of neurons is captured from each electrode on a microsecond timescale providing both temporally and spatially precise data. […] The CCTE_Shafer_MEA_acute assay uses primary cultures of rat cortical neurons. As these cultures mature over time, neural networks develop functional activity and form cohesive networks in which electrical activity can be highly coordinated. Baseline 40-minute recordings are made on days post-plating 13 or 15, followed by a secondary 40-minute recording after chemical exposure.CCTE_Shafer_MEA_acute_per_network_burst_spike_number_std is a component of the CCTE_Shafer_MEA_acute assay. It measures the standard deviation of the number of spikes (action potential firings) in a network burst (temporally-clustered group of spikes across multiple electrodes) during a recording in a microelectrode array (MEA) using Axion Biosystems Maestro 768 channel amplifier with the AxIS adaptive spike detector. The recordings before and after chemical treatment are used to calculate a percent change in the standard deviation of the number of spikes in network bursts in each well.Data from the assay component CCTE_Shafer_MEA_acute_burst_spike_number_std was analyzed into 1 assay endpoint. This assay endpoint, CCTE_Shafer_MEA_acute_burst_spike_number_std, was analyzed in the negative analysis fitting direction relative to DMSO as the negative control and baseline of activity. Using a type of functional reporter, gain or loss-of-signal activity can be used to understand electrical activity.
Spontaneous activity in the cortical cultures was recorded using an Axion Biosystems Maestro 768 channel amplifier and Axion Integrated Studios (AxIS) v1.8 (or later) software. The amplifier recorded from all channels simultaneously (gain = 1200 x; sampling rate = 12.5 kHz/channel): raw signals were filtered with a Butterworth band-pass filter (300-5000 Hz), which filters out slower local field potentials leaving only fast potentials, i.e., "spikes", arising from extracellular currents associated with action potentials (Pine 2006; Wheeler and Nam 2011). On-line spike detection of filtered signals was conducted with the AxIS adaptive spike detector, using a threshold of 8x the root mean squared (rms) noise on each channel. Any electrodes with rms noise levels greater than 5 uV were grounded (e.g., no data were recorded). Once grounded, an electrode was grounded for the duration of the experiment. All recordings were conducted at 37 C. Wells were deemed usable if on the day of the exposure >/= 10 electrodes were active (defined as >/= 5 spikes/min). On DIV 13 or 15, a minimum of three wells from one cortical culture preparation were treated with each compound (0.03-40 uM). Prior to recording baseline activity, each mwMEA plate was placed in the Maestro at 37 C and allowed to sit for 20 min while firing rates stabilized. Baseline activity (40 min) was recorded before the addition of each compound. An additional 40 min of spontaneous activity was recorded in the presence of each compound. Changes in network parameters relative to baseline were assessed following compound treatment.
For `Clc1nc(Cl)nc(Nc2ccccc2Cl)n1`, the molecule was classed as inactive. On to `Cc1c(COC(=O)[C@@H]2[C@H](/C=C(\Cl)C(F)(F)F)C2(C)C)cccc1-c1ccccc1`, for which the concentration at half-maximal activity (AC50) was 0.931 µM (active). In the case of `CCOc1nc(F)cc2nc(S(=O)(=O)Nc3c(Cl)cccc3Cl)nn12`, the molecule was called inactive. Consider `O=C(Nc1ccccc1-c1ccc(Cl)cc1)c1cccnc1Cl`, for which the molecule was called inactive. Take `Cc1nc(N(C)C)nc(OC(=O)N(C)C)c1C`: the call was inactive. Still for that read-out and setting: under `CC1(C)CCC(=Cc2ccc(Cl)cc2)C1(O)Cn1cncn1` (stereo unspecified) stands “inactive”.

Take `CCOC(=O)C(C)OC(=O)c1cc(Oc2ccc(C(F)(F)F)cc2Cl)ccc1[N+](=O)[O-]` (stereo unspecified): the call was inactive. `CCCN(CC)CC1COC2(CCC(C(C)(C)C)CC2)O1` (stereo unspecified): the molecule was classed as inactive. Regarding `CCCC(=NOCC)C1=C(O)CC(CC(C)SCC)CC1=O` (stereo unspecified), the AC50 is 25.4 µM (active). Turning to `CC(C)N1C(=O)N(c2ccccc2)CSC1=NC(C)(C)C`, the AC50 is 17.6 µM (active).

For the molecule `CCCCC(O)(Cn1cncn1)c1ccc(Cl)cc1Cl` (stereo unspecified), the outcome was inactive. As for `N#Cc1c[nH]cc1-c1cccc2c1OC(F)(F)O2`, the AC50 is 20 µM (active).

For `CCOc1cc(C(C)(C)C)ccc1C1COC(c2c(F)cccc2F)=N1` (stereo unspecified), the AC50 is 29 µM (active). Regarding `CC(C)N1C(=O)c2ccccc2NS1(=O)=O`, the call was inactive. For `CC1(C)C(C=C(Cl)Cl)C1C(=O)OC(C#N)c1cccc(Oc2ccccc2)c1` (stereo unspecified), the molecule was called inactive. As to `CNC(=O)Oc1cccc2ccccc12`, the call was inactive. Regarding `OC(c1ccc(Cl)cc1)(c1ccc(Cl)cc1)C(Cl)(Cl)Cl`, the AC50 is 20 µM (active). Still for that read-out and setting: the value for `CC(C)=CC1C(C(=O)OCc2coc(Cc3ccccc3)c2)C1(C)C` (stereo unspecified) was 20 µM (active). In the case of `CO/N=C(/C1=NOCCO1)c1ccccc1Oc1ncnc(Oc2ccccc2Cl)c1F`, the molecule was classed as inactive.

On to `COC(=O)N(C(=O)N1CO[C@@]2(C(=O)OC)Cc3cc(Cl)ccc3C2=N1)c1ccc(OC(F)(F)F)cc1`, for which the molecule was classed as inactive.

With `C=C(C)CN(CC)c1c([N+](=O)[O-])cc(C(F)(F)F)cc1[N+](=O)[O-]`, the result was inactive.

`Cc1ccc(N=CN(C)C=Nc2ccc(C)cc2C)c(C)c1`: the AC50 was 4.1 µM (active). `Cn1c(-c2ccccc2)cc(-c2ccccc2)[n+]1C`: the molecule was classed as inactive. With `COCC(=O)N(c1c(C)cccc1C)C(C)C(=O)OC` (stereo unspecified), the call was inactive. The same measure, in the same setting: the value for `CC(C)C1(C)N=C(c2ncccc2C(=O)O)NC1=O` (stereo unspecified) was “inactive”; that for `CCOP(=O)(OCC)Oc1nc(Cl)c(Cl)cc1Cl` was “inactive”; that for `N#CN=C1SCCN1Cc1ccc(Cl)nc1` was “inactive”.

On to `COP(=S)(OC)SCn1nnc2ccccc2c1=O`, for which the call was inactive. Take `CN/C(=N\[N+](=O)[O-])NCc1cnc(Cl)s1`: the call was inactive. Take `Nc1c(Cl)c(F)nc(OCC(=O)O)c1Cl`: the outcome was inactive. On to `CC1(C)C(C(=O)OC(C#N)c2cccc(Oc3ccccc3)c2)C1(C)C` (stereo unspecified), for which the result was inactive.
